Nine compounds from PubChem BioAssay (Tox21) can be followed below.

Values without a mark were called inactive. Records with an inconclusive call do not appear. Calls of active or inactive are those of the source. Unless noted, the call rests on the fitted dose curve; in most records, active means well fitted curve in the direction sought with a large enough effect in the repeat runs; inconclusive means weak or mixed curves; inactive means no such curve, though single readings can be large; an effect the other way counts as inactive or inconclusive.

A short description of experiment [1]: A CellTox Green Cytotoxicity Assay to monitor cytotoxicity in HepG2 cells - 16 hour (AID 1224876). Further: nearly all actives have a fitted effect of over 45% in size. In outline:
(§1)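 Measurements at 0, 8, 16, 24, 32 and 40 h of treatment captured CellTox Green fluorescence in HepG2 cells that had been co-plated with reagent and preincubated 5 h at 37 C/5% CO2.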

A short description of experiment [2]: qHTS RealTime-Glo MT Cell Viability Assay in HepG2 cells - 32 hour (AID 1224877). Further: nearly all actives have a fitted effect of over 55% in size. In outline:
(§2)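 Luminescence read-out: viable HepG2 cells reduce a prosubstrate to a NanoLuc substrate, giving a signal proportional to live cell number. Reads taken at 0, 8, 16, 24, 32 and 40 h of compound exposure at 37 C.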
(In qHTS, concentration-response curves come from the screen itself.)

Experiment [3] is described as follows: A CellTox Green Cytotoxicity Assay to monitor cytotoxicity in HepG2 cells - 24 hour (AID 1224878). Further: nearly all actives have a fitted effect of over 45% in size. In outline: as §1
Experiment [4] can be described thus: A CellTox Green Cytotoxicity Assay to monitor cytotoxicity in HepG2 cells - 40 hour (AID 1224879). Further: nearly all actives have a fitted effect of over 40% in size. An outline of the steps:
as §1

A short description of experiment [5]: qHTS RealTime-Glo MT Cell Viability Assay in HEK293 cells - 0 hour (AID 1224880). Further: top concentration of the series differs between compounds; nearly all actives have a fitted effect of over 45% in size. An outline of the steps:
(§3)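 HEK293 + NanoLuc + prosubstrate, 600 cells/well; 5 h, 37 C/5% CO2; compound 23 nL in DMSO by pintool; 37 C; luminescence read at 0, 8, 16, 24, 32 and 40 h time points.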

A short description of experiment [6]: A CellTox Green Cytotoxicity Assay to monitor cytotoxicity in HEK293 cells - 32 hour (AID 1224881). Further: nearly all actives have a fitted effect of over 40% in size. In outline:
(§4)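 Tox21 screen in HEK293: membrane-impermeant cyanine dye fluoresces on binding dead-cell DNA; compound pinned 5 h post-seeding, plates held at 37 C, signal read repeatedly through 40 h.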

Experiment [7] is described as follows: A CellTox Green Cytotoxicity Assay to monitor cytotoxicity in HepG2 cells - 0 hour (AID 1224882). Further: nearly all actives have a fitted effect of over 35% in size. An outline of the steps: as §1
A short description of experiment [8]: A CellTox Green Cytotoxicity Assay to monitor cytotoxicity in HepG2 cells - 32 hour (AID 1224883). Further: nearly all actives have a fitted effect of over 50% in size. An outline of the steps: as §1
Experiment [9] in a line: A CellTox Green Cytotoxicity Assay to monitor cytotoxicity in HEK293 cells - 8 hour (AID 1224884). Further: nearly all actives have a fitted effect of over 35% in size. Further: potency means the concentration at half of the fitted maximal effect. In outline:
as §4

Experiment [10] can be described thus: qHTS RealTime-Glo MT Cell Viability Assay in HepG2 cells - 16 hour (AID 1224885). Further: nearly all actives have a fitted effect of over 50% in size. In outline: as §2
Experiment [11] in a line: qHTS RealTime-Glo MT Cell Viability Assay in HEK293 cells - 8 hour (AID 1224887). Further: top concentration of the series differs between compounds; nearly all actives have a fitted effect of over 50% in size. An outline of the steps:
as §3

Experiment [12] can be described thus: A CellTox Green Cytotoxicity Assay to monitor cytotoxicity in HEK293 cells - 16 hour (AID 1224888). Further: nearly all actives have a fitted effect of over 35% in size. In outline:
as §4

Experiment [13] in a line: qHTS RealTime-Glo MT Cell Viability Assay in HepG2 cells - 0 hour (AID 1224889). Further: nearly all actives have a fitted effect of over 50% in size. An outline of the steps:
as §2

A short description of experiment [14]: A CellTox Green Cytotoxicity Assay to monitor cytotoxicity in HepG2 cells - 8 hour (AID 1224890). Further: nearly all actives have a fitted effect of over 45% in size. In outline:
as §1

The nature of experiment [15]: qHTS assay to identify small molecule antagonists of the estrogen receptor alpha (ER-alpha) signaling pathway using the BG1 cell line in the presence of 0.1 nM 17-beta-estradiol - cell viability counter screen (AID 1259241). Further: nearly all actives have a fitted effect of over 40% in size. In outline: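 Cells were plated and left 24 hr, compounds in DMSO were pinned in, 17beta-estradiol was added to 0.1 nM final, and after 22 hr CellTiter-Fluor reagent was added for 30 min before fluorescence was read.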

Experiment [16] in a line: qHTS assay to identify small molecule antagonists of the androgen receptor (AR) signaling pathway using the MDA cell line in the presence of 0.5 nM R1881 - cell viability counter screen (AID 1259242). Further: nearly all actives have a fitted effect of over 45% in size. In outline:
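Concentration-response screen of compounds for toxicity in MDA-kb2 reporter cells: 16 hr at 37C with 0.5 nM R1881, endpoint live-cell protease fluorescence measured in the reporter wells.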

In experiment [17] the target is Estrogen receptor (Homo sapiens) (UniProt P03372). Nature of the experiment: qHTS assay to identify small molecule antagonists of the estrogen receptor alpha (ER-alpha) signaling pathway using the BG1 cell line in the presence of 0.1 nM 17-beta-estradiol (AID 1259244). Further: nearly all actives have a fitted effect of over 50% in size. In outline: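 Compounds were tested against 0.1 nM (final) 17beta-estradiol in VM7Luc4E2 cells, which express full-length ER-alpha and an ERE-luciferase reporter; luminescence was recorded following 22 h exposure.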

Experiment [18] can be described thus: qHTS assay to identify small molecule phospholipidosis (PLD) inducers (AID 1259344; active means well fitted curve in the direction sought with a large enough effect; an effect the other way counts as inactive or inconclusive). An outline of the steps:
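Phospholipid accumulation was scored by imaging: fixed, Hoechst-counterstained HepG2 cells stained with LipidTOX Red after 24 h compound exposure at 37 C. Read-outs were pit count and pit intensity per well or per cell, with amiodarone and DMSO controls.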

A short description of experiment [19]: qHTS RealTime-Glo MT Cell Viability Assay in HEK293 cells - 24 hour (AID 1224886). In outline:
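Nonlytic real-time viability readout: viable cells convert prosubstrate to NanoLuc substrate, giving luminescence proportional to live cell number. HEK293, 600 cells/well, compound added after 5 h, continuous culture at 37 C.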

Experiment [20] has as its target Androgen receptor (Homo sapiens) (UniProt P10275). Nature of the experiment: qHTS assay to identify small molecule antagonists of the androgen receptor (AR) signaling pathway using the MDA cell line in the presence of 0.5 nM R1881 (AID 1259243). Further: nearly all actives have a fitted effect of over 50% in size. An outline of the steps:
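With R1881 held at 0.5 nM (final), compound effects on MMTV-luciferase expression in MDA-kb2 cells were scored by luminescence after a 16 hr, 37C incubation.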

Estrogen receptor (Homo sapiens), sequence (P03372 whole entry, looked up): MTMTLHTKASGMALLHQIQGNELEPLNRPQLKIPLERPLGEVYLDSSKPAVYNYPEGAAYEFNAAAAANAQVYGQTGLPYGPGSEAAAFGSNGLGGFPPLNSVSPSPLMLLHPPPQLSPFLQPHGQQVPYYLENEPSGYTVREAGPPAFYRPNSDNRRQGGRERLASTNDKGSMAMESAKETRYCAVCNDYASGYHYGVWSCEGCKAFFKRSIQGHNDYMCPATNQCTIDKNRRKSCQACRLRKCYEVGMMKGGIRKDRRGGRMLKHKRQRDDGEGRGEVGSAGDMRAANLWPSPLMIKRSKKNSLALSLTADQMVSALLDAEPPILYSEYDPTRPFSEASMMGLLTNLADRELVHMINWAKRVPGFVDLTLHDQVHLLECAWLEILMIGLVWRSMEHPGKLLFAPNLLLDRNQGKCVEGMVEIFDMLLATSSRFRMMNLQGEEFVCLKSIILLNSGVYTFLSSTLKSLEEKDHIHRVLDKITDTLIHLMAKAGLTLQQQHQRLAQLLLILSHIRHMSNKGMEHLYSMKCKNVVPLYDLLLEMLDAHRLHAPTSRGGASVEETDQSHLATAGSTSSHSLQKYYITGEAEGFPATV
Androgen receptor (Homo sapiens), sequence (P10275 whole entry, looked up): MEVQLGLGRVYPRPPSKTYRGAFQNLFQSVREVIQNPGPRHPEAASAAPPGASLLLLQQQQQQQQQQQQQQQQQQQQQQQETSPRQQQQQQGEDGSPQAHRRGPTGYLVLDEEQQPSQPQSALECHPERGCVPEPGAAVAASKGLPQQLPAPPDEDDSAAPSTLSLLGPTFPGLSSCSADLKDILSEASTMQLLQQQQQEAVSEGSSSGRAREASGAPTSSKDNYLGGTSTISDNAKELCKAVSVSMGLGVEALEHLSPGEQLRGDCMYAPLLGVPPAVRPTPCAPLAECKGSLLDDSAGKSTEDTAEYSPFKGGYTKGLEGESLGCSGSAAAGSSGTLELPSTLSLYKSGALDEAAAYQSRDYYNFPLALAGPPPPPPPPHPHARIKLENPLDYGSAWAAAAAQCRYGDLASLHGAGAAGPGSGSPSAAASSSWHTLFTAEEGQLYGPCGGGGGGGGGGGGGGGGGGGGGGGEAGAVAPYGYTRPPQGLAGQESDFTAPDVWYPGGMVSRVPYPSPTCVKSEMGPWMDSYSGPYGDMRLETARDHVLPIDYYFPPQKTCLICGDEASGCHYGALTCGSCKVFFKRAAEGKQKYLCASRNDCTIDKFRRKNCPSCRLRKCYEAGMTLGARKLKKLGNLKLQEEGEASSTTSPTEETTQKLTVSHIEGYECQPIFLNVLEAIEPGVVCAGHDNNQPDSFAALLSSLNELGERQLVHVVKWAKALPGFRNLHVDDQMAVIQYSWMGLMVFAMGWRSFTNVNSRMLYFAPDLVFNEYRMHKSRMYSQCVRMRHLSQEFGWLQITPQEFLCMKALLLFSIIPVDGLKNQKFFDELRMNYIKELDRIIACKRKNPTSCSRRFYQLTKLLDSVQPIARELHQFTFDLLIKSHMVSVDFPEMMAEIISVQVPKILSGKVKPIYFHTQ

For the compound `Cc1ccc2c(c1)c1c3n2CCNC3CCC1` (configuration not stated), the Potency result in [1], in [3], in [4], in experiment [6], in experiment [7] and in experiment [8] was “inactive” throughout. The Potency entry in [9], in experiment [11], in [12], in experiment [13], in experiment [14] and in experiment [15] was “inactive” throughout. Further, in experiment [16], the Potency entry was “inactive”. The outcome in experiment [2], in [5] and in experiment [10] was inactive.
On to `CC(=O)N(CC(O)CO)c1c(I)c(C(=O)NCC(O)CO)c(I)c(C(=O)NCC(O)CO)c1I` (configuration not stated), for which the Potency entry in experiment [1], in [3], in experiment [4], in experiment [6], in experiment [7] and in [8] was “inactive” in each case. For the same compound, the Potency entry in experiment [9], in experiment [11], in experiment [12], in experiment [13], in experiment [14] and in [15] was “inactive” throughout. Besides, the Potency entry in experiment [16] and in experiment [17] was “inactive” each time. Besides, the result in experiment [2], in experiment [5], in experiment [10] and in experiment [18] was inactive.
As to `CCCCCC(=O)OCC`, the Potency entry in experiment [1], in experiment [3], in experiment [4], in experiment [6], in experiment [7] and in experiment [8] was “inactive” each time. In addition, the Potency result in [9], in [11], in experiment [12], in experiment [13], in experiment [16] and in experiment [17] was “inactive” throughout. The compound was called inactive in [2], in experiment [5] and in experiment [10].
As for `CN=C(NC#N)NCCSCc1csc(N=C(N)N)n1`, the Potency result in [1], in [3], in [4], in [6], in [7] and in experiment [8] was “inactive” each time. The Potency entry in experiment [9], in [11], in experiment [12], in experiment [13], in [14] and in experiment [16] was “inactive” in each case. Also, the compound was called inactive in experiment [2], in experiment [5], in experiment [10] and in experiment [18].
Regarding `CCN(CCO)c1cccc(C)c1`, the Potency entry in [1], in experiment [3], in experiment [4], in [6], in experiment [7] and in [8] was “inactive” in each case. In addition, the Potency entry in [9], in experiment [11], in experiment [12], in experiment [13], in experiment [15] and in experiment [17] was “inactive” in each case. In addition, the outcome in experiment [2], in [5] and in [10] was inactive.
In the case of `COCCOCCOCCOC`, the Potency result in [1], in experiment [3], in experiment [4], in experiment [6], in experiment [7] and in experiment [8] was “inactive” each time. The Potency result in experiment [9], in [11], in experiment [12], in [13] and in experiment [16] was “inactive” throughout. The call in experiment [2], in experiment [5] and in experiment [10] was inactive.
Turning to `C=CCOc1c(Br)cc(Br)cc1Br`, the Potency entry in experiment [1], in [3], in experiment [4], in experiment [6], in experiment [7] and in experiment [8] was “inactive” each time. Moreover, the Potency result in [9], in [19], in [11], in experiment [12], in experiment [13] and in experiment [16] was “inactive” throughout. For the same compound, in [17], the Potency result was “inactive”. Moreover, the result in [2], in experiment [5] and in [10] was inactive.
As to `CC(C)COC(=O)COc1ccc(Cl)cc1Cl`, the Potency entry in [1], in experiment [3], in experiment [4], in experiment [6], in [7] and in experiment [8] was “inactive” each time. Moreover, the Potency result in [19], in experiment [11], in experiment [13], in experiment [14] and in [16] was “inactive” each time. Further, the compound was called inactive in [2], in experiment [5], in [10] and in experiment [20]. Moreover, in experiment [9], the Potency is 43.6 µM (active).
On to `CNCc1ccccc1`, for which the Potency entry in experiment [1], in experiment [3], in [4], in experiment [6], in [7] and in experiment [8] was “inactive” each time. Besides, the Potency result in experiment [9], in experiment [11], in experiment [12], in experiment [13], in [14] and in experiment [15] was “inactive” throughout. Also, the call in experiment [2], in [5], in experiment [10] and in experiment [18] was inactive.
